# Most compounds without a hit are left out; they make up all but 19% or so of the library.
# Shiga inhibitor = Shiga toxin inhibition; Vero cells, Shiga toxin protein synthesis inhibition reporter; inhibition, % at 38.7 µM; 9.2% of 290,000 active; in the data active = inhibition mostly above about 28%, no sharp cut-off; inactive = mostly below about 43%
# Lassa entry inh = blocks Lassa virus binding to or entry into cells; Lassa virus pseudotype entry inhibition, cell reporter; 1.2% of 300,000 active; Potency, µM (series often up to 37.9 µM), hits mostly inhibitors; calls by dose curve; tested in HEK293 cells; also: nearly all actives have a fitted effect of over 50% in size
# CHX counter = affects cycloheximide protein synthesis inhibition readout, counter-screen; cell reporter, cycloheximide protein synthesis inhibition counterscreen; max response, %; 12% of 300,000 active; in the data active = max response mostly above about 13%, no sharp cut-off; inactive = mostly below about 14%; also: read at 38.3 µM for the half of the compounds with a filed dose
# Pf growth 48h = inhibits P. falciparum growth in the first generation, 48 h; Potency, µM (series often up to 28.7 µM), most hits filed as inhibitors; AID 504832; P. falciparum luciferase growth in erythrocytes, 48 h; 5.9% of 310,000 active
#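 First compound was added to culture medium, then infected red cells at 0.1% parasitemia and 2% hematocrit (final). After incubation at 37 C under 5% CO2, luciferase detection reagent was dispensed and light output recorded.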
# Pf growth 96h = inhibits malaria parasite growth, 96 h | Potency, µM (highest dose often 28.7 µM), most hits filed as inhibitors | 6.9% of 320,000 active | AID 504834 | P. falciparum luciferase reporter growth, 96 h
#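 Delayed-death screen, second-generation endpoint: infected erythrocytes, 2% hematocrit, 0.05% parasitemia final; 96 hours at 37 C, 5% CO2; luciferase detection reagent; luminescence decrease equals reduced growth.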
# Marburg entry inh = Marburg virus entry inhibition; Marburg virus pseudotyped entry inhibition, cell reporter; Potency, µM (doses to about 37.8 µM), actives largely listed as inhibitors; 1.8% of 300,000 active; calls by dose curve; tested in HEK293 cells
# Hits are given with their value; . = inactive; ? = inconclusive; / = no result shown. Unless noted, calls follow the shape of the dose curve; as a rule, active = well fitted inhibition curve with a large enough effect; inconclusive = small, poorly fitted or top-dose-only effect, or another doubt; inactive = no such curve, though single readings can be large or run the other way.
SMILES,Shiga inhibitor,Lassa entry inh,CHX counter,Pf growth 48h,Pf growth 96h,Marburg entry inh
COC(=O)c1c(-c2ccc(F)cc2)csc1NC(=O)C1CCCO1 (stereo unspecified),.,.,26,.,.,?
CCN(CC)c1ccc(-c2nnc(SCC(=O)N(CCOC)c3c(N)n(CC(C)C)c(=O)[nH]c3=O)o2)cc1,/,.,/,1.7µM,?,?
Cc1ccc2oc(-c3ccccc3)c(C(=O)O)c(=O)c2c1,80.0,?,44.1,.,.,?
NC(=O)NCCCC(=O)OCC(=O)c1ccc2ccccc2c1,.,?,21,.,.,.
O=S(=O)(c1ccccc1)n1c(C(O)c2ccccn2)cc2ccccc21 (stereo unspecified),.,?,.,.,.,.
CCOC(=O)N/N=C/c1c(F)c(F)c(F)c(F)c1F,.,.,.,.,?,.
COc1ccccc1N1CCN(C(c2cccs2)C(C)NC(=O)c2cccnc2)CC1 (stereo unspecified),.,/,.,.,.,/
Cc1cccc(-n2cnc(C(=O)O)c2)n1,.,.,.,.,.,.
COc1ccc(-n2c(C)cc(C(=O)CSc3nnc(-c4ccoc4C)n3C)c2C)cc1,.,.,.,9.28µM,/,.
Cn1c(=O)c2cc(S(=O)(=O)NC(C(=O)NC3CCCCC3)c3ccccc3)ccc2n(C)c1=O (stereo unspecified),.,/,.,/,.,/
Cc1ccc(C(c2nnnn2C2CCCC2)N2CCc3ccccc32)cc1 (stereo unspecified),.,?,22,?,.,.
CN(C)C(CNC(=O)CCNC(=O)c1ccc(Cl)cc1)c1ccco1 (stereo unspecified),/,.,/,.,.,.
O=C(CSc1n[nH]c(=O)n1Cc1ccco1)c1ccc2c(c1)OCCO2,88,/,40,.,.,/
COc1ccc(C2CC(=O)N(Cc3ccc(F)cc3)c3ccccc3S2)cc1OC (stereo unspecified),/,/,/,/,/,.
Cc1ccc(CS(=O)(=O)Cc2ccc(C(=O)NC3CC3)o2)cc1,.,/,.,.,.,/
Cc1ccccc1NC(=O)N1CCC(C(=O)c2ccc(F)cc2)CC1,.,/,.,.,?,/
CC1CCC(N2CCN(C(=O)c3ccccc3F)CC2)CC1 (stereo unspecified),.,/,.,.,12µM,/
Cn1c(-c2cccc(Br)c2)cnc1NCc1ccccc1O,.,.,.,?,5.2µM,?
COc1ccccc1C(=O)NCc1ccco1,.,/,.,.,.,/
COCCN(C(=O)CSc1nc2ccccc2c(=O)n1CC(C)C)c1c(N)n(Cc2ccccc2)c(=O)[nH]c1=O,.,.,.,10µM,.,.
COc1ccc(OC)c(CCNC(=O)c2cc3c(s2)-c2c(C)cccc2OC3)c1,/,/,/,/,/,.
C/C(=N\NC(=O)c1ccc(Br)o1)c1cc2c(cc1NC(=O)CCC(=O)O)OCO2,34.4,?,18.8,.,.,.
COc1ccc(CNC(=O)c2oc3ccc(S(=O)(=O)N4CCOCC4)cc3c2C)cc1,.,/,.,12µM,?,?
CCc1ccc(N(C(=O)c2snc(C(N)=O)c2N)C(C(=O)NC2CCCC2)c2ccco2)cc1 (stereo unspecified),.,?,.,?,.,7.94µM
CCN(CC)S(=O)(=O)c1cccc(-c2nnc(SCC(N)=O)n2C)c1,.,.,.,.,?,.
SMILES,Shiga inhibitor,Lassa entry inh,CHX counter,Pf growth 48h,Pf growth 96h,Marburg entry inh
Cc1ccccc1Cn1c(CN2CCc3ccccc3C2)nc2c1c(=O)n(C)c(=O)n2C,.,?,.,13µM,?,?
CN1CCC(=O)N(CCSc2ccccc2)CC1,49,/,43,.,.,/
COc1ccc2c(c1)cc(C(O)c1ccccn1)n2S(=O)(=O)c1ccccc1 (stereo unspecified),41,.,19,.,.,.
Cc1ccccc1NC(=O)CSc1nc2ccc(NC(=O)COc3ccccc3F)cc2s1,/,.,/,/,/,.
O=C(CN1C(=O)CCC1=O)Nc1nc(-c2ccc3ccccc3c2)cs1,96.2,/,40.1,.,.,/
Cc1cc(C)c(NC(=O)CSc2n[nH]c(-c3ccccc3Cl)n2)c(C)c1,/,.,/,/,/,/
CC(C)CCNC(=O)c1ccc(Cl)c(NC(=O)Cc2ccccc2)c1,45,?,.,?,?,.
O=c1c2ccccc2ncn1CCCOc1ccccc1[N+](=O)[O-],82.5,.,25.6,.,.,.
O=C(NC(=C(Cl)Cl)S(=O)(=O)c1ccc(Cl)cc1)c1ccccc1,89.6,/,56.6,.,.,/
CC(OC(=O)CNC(=O)c1ccccc1F)C(=O)Nc1nc(-c2ccccc2)cs1 (stereo unspecified),101,.,66,.,.,?
COC(=O)c1cccc(NC(=O)/C=C/c2ccc([N+](=O)[O-])cc2)c1,.,.,.,.,.,?
CC(C)OC(=O)c1cc2c(ccn2-c2ccc(F)cc2)n1CC(=O)N1CCN(C(=O)c2ccco2)CC1,.,/,.,1.7µM,?,/
CC1CC=CC2C1C(=O)N(Cc1ccccc1)C2c1ccc(-c2cc3ccccc3s2)cc1F (stereo unspecified),96.4,/,48.8,/,/,/
CCCCNc1nc(-c2ccccc2)nc(-n2ccnc2)n1,.,.,.,/,.,?
Cc1ccccc1NC(=S)N1CCN(c2ccccc2Cl)CC1,.,.,.,.,.,.
O=C(CCNc1cccc(F)c1)c1cc2ccccc2o1,.,.,44,.,?,.
Cc1cc(O)c(C=Nc2ccc(Cl)cn2)c(=O)o1,.,.,.,/,.,.
c1ccc2c(c1)oc1c(Nc3ccc(CN4CCOCC4)cc3)ncnc12,105.7,?,92.3,.,?,?
O=C(c1ccc([N+](=O)[O-])cc1)N1CCOCC1,/,.,/,/,/,.
CN1C(=O)C(=Cc2ccccc2OCc2ccc(Cl)cc2)C(=O)N(C)C1=O,.,.,.,.,1µM,?
O=C(Nc1nncs1)c1cccc(S(=O)(=O)N2CCc3ccccc32)c1,.,.,.,.,.,.
COc1ccc(C(C)=O)c(OC(=O)c2ccc(OC)c(OC)c2)c1,.,.,.,.,.,.
COc1ccc(NC(=O)c2sc3nc(C)nc(N4CCN(c5ccccn5)CC4)c3c2C)cc1Cl,.,?,.,1.9µM,.,.
CC(=O)c1c(C)[nH]c(C(=O)Nc2c(C)n(C)n(-c3ccccc3)c2=O)c1C,.,.,.,.,.,.
CCCOC(=O)c1ccc(NC(=O)c2ccccc2OC)cc1,86,.,26,.,.,.
SMILES,Shiga inhibitor,Lassa entry inh,CHX counter,Pf growth 48h,Pf growth 96h,Marburg entry inh
COc1ccc(C(=O)C2CCCN(C(=O)c3ccnn3C)C2)cc1OC (stereo unspecified),.,/,.,.,?,/
Cc1ccc2oc(=O)c(/C=C(\O)C(C)(C)C)nc2c1,.,.,.,?,.,.
CC(C)(C)[C@H]1CCC(=O)N([C@H](CSc2ccccc2)Cc2ccccc2)CC1,.,/,.,?,?,/
COc1ccc(OC)c(-c2cc(C(=O)Nc3c(C)nn(Cc4ccccc4Cl)c3C)no2)c1,.,.,.,13µM,.,.
COc1cc(C(=O)Nc2ccccc2-c2nc(-c3ccc(C)cc3)no2)cc(OC)c1OC,/,.,/,/,/,.
COCCCNc1nc(N)c([N+](=O)[O-])c(NCC2CCCO2)n1 (stereo unspecified),.,.,.,?,?,.
COc1ccc(OC)c(C2N(c3cc(C)on3)C(=O)C3CCCN32)c1 (stereo unspecified),.,.,.,.,/,.
Cc1ccc(C(=O)C(C)OC(=O)c2ccccc2[N+](=O)[O-])cc1 (stereo unspecified),71.0,?,50.1,.,.,?

# Screens from PubChem.
